Screens from PubChem BioAssay.
tim10-1 inh: growth inhibitors of tim10-1 mutant yeast, primary screen, luminescence, uHTS; inhibition, % at 20 µM; actives 2.2% (n = 330,000); S. cerevisiae tim10-1 ts strain growth, BacTiter-Glo, 24 h;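 active = inhibition of at least 40%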;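 also: mutant grown at 25 °C; 0% = DMSO wells with yeast and 100% = wells holding no yeast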
TIM10 inh: growth inhibitors of isogenic TIM10 control yeast, primary screen, counter-screen for tim10-1 yeast inhibitor project, luminescence, uHTS; S. cerevisiae TIM10 strain growth, BacTiter-Glo luminescence, 24 h; inhibition, % at 10 µM; actives 1.4% (n = 330,000); AID 463195, 2010;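 active = inhibition of 40% or more at the single tested concentration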;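 also: wild-type TIM10 isogenic control strain grown at permissive 25 °C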
tim23-1 inh: growth inhibitors of tim23-1 mutant yeast, primary screen, luminescence, uHTS | inhibition, % at 20 µM | AID 463212, 2010 | S. cerevisiae tim23-1 growth, BacTiter-Glo luminescence, 24 h | actives 1.3% (n = 330,000);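 active = growth inhibition of the mutant yeast at or above 50%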;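 also: temperature-sensitive mutant grown at 25 °C; plate controls were DMSO-treated mutant yeast for no effect and medium wells lacking yeast for full effect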
SKKanGAS inh: S. pyogenes SKKanGAS growth inhibitors in kanamycin, primary screen, streptokinase expression inhibitor project, SKKanGAS strain, BacTiter-Glo luminescence; 6 h; inhibition, % at 7.5 µM; actives 1.3% (n = 300,000); AID 1662, 2009;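 active = mean replicate score, as percent of positive control median, at least 50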;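 also: strain carries kanamycin resistance gene driven by streptokinase promoter and grows in 40 µg/ml kanamycin; loss of luminescence reflects streptokinase promoter inhibition or plain growth inhibition; 0% = median of DMSO wells and 100% = positive control at its reference dose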
PfHsp90 yeast 2: growth inhibition of PfHsp90-expressing yeast, primary screen, antimalarial PfHsp90 inhibitor project, S. cerevisiae, BacTiter-Glo luminescence, single point, set 2 | BacTiter-Glo ATP, 48 h; yeast lacking PDR1 and PDR3 efflux regulators | inhibition, % at 9.4 µM | actives 0.32% (n = 310,000) | AID 504621, 2011;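 active = every replicate shows inhibition above about 80%, whatever the replicate mean, limit read from the data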;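 also: 0% = DMSO neutral controls and 100% = 20 µM radicicol positive controls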
NALP3 yeast inh: NALP3 inflammasome inhibitors in reconstituted yeast, primary screen, luminescence, uHTS; Yeast reconstituted NLRP3/ASC/caspase-1, beta-gal luminescence, 24 h; inhibition, % at 10 µM; actives 0.39% (n = 330,000);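 active = inhibition of 50% or more; inactive = inhibition below 50%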;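 also: plate controls were induced DMSO wells for no effect and uninduced yeast grown without galactose for full effect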
tim10-1 confirm: growth inhibitors of tim10-1 mutant yeast, confirmation, single concentration, luminescence, S. cerevisiae; S. cerevisiae tim10-1 ts strain growth, BacTiter-Glo, 24 h; inhibition, % at 20 µM; shares compounds with tim10-1 inh; actives 56% (n = 7,400);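 active = inhibition of yeast growth at or above a set limit in either of two repeat tests at 20 µM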;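 also: tim10-1 mutant grown at permissive 25 °C to find synthetic lethal compounds; 0% = DMSO yeast wells and 100% = medium wells without yeast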
TIM10 conf: growth inhibitors of wild-type TIM10 yeast, confirmation, counter-screen for tim10-1 synthetic lethality project, single concentration, luminescence, S. cerevisiae; shares compounds with TIM10 inh; S. cerevisiae tim10 strain growth, BacTiter-Glo luminescence, 24 h; inhibition, % at 10 µM; actives 63% (n = 4,600);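 active = inhibition of yeast growth at or above a set limit in either of two replicates at 10 µM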;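 also: this counterscreen used the strain with wild-type TIM10; 0% = yeast with DMSO and 100% = medium wells lacking yeast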
tim23-1 confirm: tim23-1 mutant yeast growth inhibitors, confirmation, luminescence, single concentration; actives 83% (n = 4,400); inhibition, % at 20 µM; shares compounds with tim23-1 inh; S. cerevisiae tim23-1 growth, BacTiter-Glo luminescence, 24 h;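 active = inhibition above about 39% in either of two replicate wells at 20 µM, limit read from the data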;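 also: temperature-sensitive tim23-1 mutant grown at 25 °C; 0% = DMSO wells with yeast and 100% = medium wells without yeast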
Numbers without * were called inactive; / = no result shown. Hits are enriched below; roughly 4.6% of the tested compounds scored in any of these assays.

SMILES | tim10-1 inh | TIM10 inh | tim23-1 inh | SKKanGAS inh | PfHsp90 yeast 2 | NALP3 yeast inh | tim10-1 confirm | TIM10 conf | tim23-1 confirm
COc1ccc(C(=O)O/N=C(\N)Cc2ccc(Cl)c(Cl)c2)cc1OC | 58* | 88* | 70* | 1 | -15 | 9 | 34* | -13 | 27
O=C(c1ccccc1)c1coc2c1C(=O)c1ccccc1C2=O | 81* | 73* | 66* | 13 | -13 | 34 | 76* | 69* | 79*
N#C/C(=C\c1ccncc1)c1nc2ccccc2o1 | 56* | 42* | 72* | 5 | / | 5 | 43* | 34* | 61*
O=C(CCN1C(=O)/C(=C\c2cccs2)SC1=S)NC1=NCCS1 | 8 | -5 | 7 | 2 | -19 | -6 | / | / | /
Oc1c(Br)cc(Br)cc1/C=N/c1nccs1 | 46* | 29 | 75* | / | 57 | 13 | 34* | / | 90*
O=c1[nH]c(Sc2ccc([N+](=O)[O-])cc2[N+](=O)[O-])nc2ccccc12 | 45* | 29 | 68* | 8 | 37 | 15 | 38* | / | 53*
CCCCOc1ccc(-c2cc(C(=O)NNC(=S)NCC)c3ccccc3n2)cc1 | 72* | 47* | 67* | 63* | -36 | 10 | 70* | 46* | 74*
CCCCN(CCCC)C(=O)c1cc(Cl)ccc1[N+](=O)[O-] | 9 | -14 | 28 | 0 | -5 | -37 | / | / | /
COc1ccc(-c2oc3ccccc3c(=O)c2OC(C)=O)cc1 | 42* | 55* | 60* | 16 | 3 | 4 | 34* | 48* | 59*
N#C/C(=C\c1ccc(Cl)cc1)c1nc2ccccc2o1 | 51* | 31 | 76* | -6 | -100 | 20 | 49* | / | 75*
CC1CCCCC12NC(=O)N(CC(=O)N1CCN(S(=O)(=O)/C=C/c3ccccc3)CC1)C2=O (stereo unspecified) | -3 | 8 | -4 | / | -20 | 12 | / | / | /
Cc1ccc(S(=O)(=O)/N=C2\C=C(Nc3ccc(O)cc3)C(=O)c3ccccc32)cc1 | 64* | 40 | 51* | / | 5 | 22 | 74* | / | 70*
CCOC(=O)c1ccc(NC(=O)CC2C(=O)OCCN2CC)cc1 (stereo unspecified) | 68* | 44* | 37 | 0 | 108* | 13 | 59* | 58* | /
COc1ccccc1N1CCN(C(c2cccs2)C(C)NC(=O)c2ccncc2)CC1 (stereo unspecified) | 4 | -6 | 19 | -13 | 1 | 1 | / | / | /
CCN(C1CCS(=O)(=O)C1)S(=O)(=O)c1ccc(OC)c(OC)c1 (stereo unspecified) | -19 | -3 | -12 | 16 | 3 | 23 | / | / | /
C=CCn1c(SCC(=O)OCC)nc(C(F)(F)F)cc1=O | 13 | 2 | -7 | -1 | 6 | 3 | / | / | /
Fc1ccc(Sc2nc(-c3ccccc3)nnc2C(F)(F)F)cc1 | 60* | 0 | 60* | -10 | 0 | 16 | 36* | / | 55*
O=C(ONC1=NCCCCC1)c1ccc(Cl)cc1 | 52* | 87* | 61* | -7 | 62 | 27 | 38* | 84* | 41*
COC(=O)c1cc(=O)n(-c2ccccc2)c(=Nc2ccccc2)s1 | 51* | 18 | 73* | -2 | 4 | 3 | 43* | / | 52*
COC(CNC(=O)CNC(=S)N(Cc1ccccc1)Cc1cccs1)OC | 16 | -7 | 12 | -3 | -4 | 9 | / | / | /
Cc1ccc(N2C(=O)CC(Sc3ccccc3C(=O)O)C2=O)cc1C (stereo unspecified) | 42* | 43* | 28 | -5 | -21 | 21 | 47* | 40* | /
COc1cc2nc(N(CCCN(C)C)C(=O)c3ccc(S(=O)(=O)N4CCc5ccccc54)cc3)sc2cc1OC | 16 | 1 | 14 | 8 | 9 | 6 | / | / | /
O=C(/C=C/c1c(Cl)cccc1Cl)n1cccn1 | 56* | 41* | 60* | 10 | / | 17 | 57* | 55* | 85*
Fc1ccc(CN2CCN(c3ncnc4scc(-c5ccc(F)cc5)c34)CC2)cc1 | 50* | 26 | 54* | 1 | -9 | 11 | 46* | / | 53*
NC[C@H](O)c1ccc(O)c(O)c1 | -1 | -1 | -5 | / | -9 | 14 | / | / | /
SMILES | tim10-1 inh | TIM10 inh | tim23-1 inh | SKKanGAS inh | PfHsp90 yeast 2 | NALP3 yeast inh | tim10-1 confirm | TIM10 conf | tim23-1 confirm
O=C(NC1CCCC1)C(c1ccc(Cl)cc1)N(Cc1ccc(F)cc1)C(=O)CCl (stereo unspecified) | 49* | 47* | 46 | -9 | -14 | -3 | 40* | -1 | /
O=C(Cc1c[nH]c2ccccc12)NCC(=O)Nc1ccc(F)c(F)c1F | -15 | -3 | -12 | / | -23 | 20 | / | / | /
O=C(COc1ccc(Br)cc1)NCCCNC(=O)c1ccncc1 | -19 | -4 | -12 | -17 | -6 | 8 | / | / | /
O=C(NCc1cccnc1)C1CCN(S(=O)(=O)c2cc(Cl)ccc2Cl)CC1 | -34 | -11 | 0 | -4 | 6 | 15 | / | / | /
Oc1csc(Cc2nc(-c3ccc(-c4ccccc4)cc3)cs2)n1 | 21 | 12 | 7 | -4 | -19 | 12 | / | / | /
S=C(NCCc1ccc(Cl)cc1)Nc1ccc(Cl)cc1Cl | 50* | 48* | 60* | 39 | 17 | 43 | 56* | 44* | 66*
CCN(CC)c1ccc(S(=O)(=O)N2CCOCC2)cc1NC(=O)CSC(=S)N1CCCC1 | 19 | 23 | 30 | -6 | 7 | 9 | / | / | /
Cc1ccc(CSc2nnc(CS(=O)Cc3ccc(Cl)cc3Cl)n2C)cc1 (stereo unspecified) | 47* | 47* | 51* | -10 | -9 | -2 | 37* | 48* | 44*
CC(=O)N1N=C(c2cccc([N+](=O)[O-])c2)OC1(C)c1cccs1 (stereo unspecified) | 25 | -15 | 36 | 1 | 11 | 12 | / | / | /
